# In PubChem BioAssay (NCI):
# About 83,000 compounds went through this panel and 20% of them were active in at least one assay; those are over-represented in the sample as a whole.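 Growth was measured after 48 h exposure to one concentration of compound in 96-well plates. Values under 10 count as active.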 Values without a mark were called inactive. Activity calls are given as the source filed them.
# Experiments:
# Experiment in all cases: NCI-60 one-dose screen, 48 h (100 = growth as untreated, 0 = no growth, -100 = all killed)
# Conditions in all cases: 10 µM unless noted
# HCT-15 colon = test system: HCT-15 colon
# HT29 colon = test system: HT29 colon
# SNB-75 CNS = test system: SNB-75 CNS
# SNB-19 CNS = test system: SNB-19 CNS
# U251 CNS = test system: U251 CNS
# PC-3 prostate = test system: PC-3 prostate
# SK-MEL-5 melanoma = test system: SK-MEL-5 melanoma
# UACC-62 melanoma = test system: UACC-62 melanoma
# LOX IMVI melanoma = test system: LOX IMVI melanoma
# SK-MEL-28 melanoma = test system: SK-MEL-28 melanoma
# EKVX NSCLC = test system: EKVX NSCLC
# SN12C renal = test system: SN12C renal
# UO-31 renal = test system: UO-31 renal
# TK-10 renal = test system: TK-10 renal
# ACHN renal = test system: ACHN renal
# CAKI-1 renal = test system: CAKI-1 renal
# A498 renal = test system: A498 renal
# CCRF-CEM leukemia = test system: CCRF-CEM leukemia
# MOLT-4 leukemia = test system: MOLT-4 leukemia
Compound,growth (HCT-15 colon),growth (HT29 colon),growth (SNB-75 CNS),growth (SNB-19 CNS),growth (U251 CNS),growth (PC-3 prostate),growth (SK-MEL-5 melanoma),growth (UACC-62 melanoma),growth (LOX IMVI melanoma),growth (SK-MEL-28 melanoma),growth (EKVX NSCLC),growth (SN12C renal),growth (UO-31 renal),growth (TK-10 renal),growth (ACHN renal),growth (CAKI-1 renal),growth (A498 renal),growth (CCRF-CEM leukemia),growth (MOLT-4 leukemia)
COc1cc(-c2n[nH]nc2-c2ccccn2)cc(OC)c1OC,76.8%,112%,88.1%,94.8%,106%,82.1%,102%,87.3%,98.5%,120%,94.6%,89.7%,87.7%,151%,94.8%,124%,118%,97.7%,96.6%
O=C(/C=C/c1ccc(C(F)(F)F)cc1)c1ccc(Nc2nc(NCCO)nc(NCCO)n2)cc1,45.5%,5.46% (active),55.8%,56.7%,-21.2% (active),48.7%,76.5%,79.1%,-44.2% (active),94.9%,79.5%,65.7%,44.2%,54.8%,83.7%,,82.1%,7.48% (active),
Cc1sc2nc(N3CCCCC3)[nH]c(=O)c2c1C,103%,88.6%,91%,92.4%,92.4%,76.4%,96.9%,97.5%,99%,103%,94.3%,99.2%,96%,106%,103%,,95%,93.7%,88.8%
Clc1ccc(C2=NN(c3ccc(Cl)cc3)C(c3cccc(Nc4ccnc5cc(Cl)ccc45)c3)C2)cc1 (stereo not given),85.2%,77.9%,77.3%,82.3%,76.8%,65.7%,92.8%,88.3%,85.1%,104%,74.3%,77.7%,50.7%,95.2%,88.7%,,89.3%,88.5%,56.7%
O=c1[nH]c(N2CCC(Cc3ccccc3)CC2)nc2sc3c(c12)CCCC3,101%,83.8%,89.4%,106%,91.7%,72.7%,102%,98.1%,97.4%,115%,99.5%,103%,102%,99%,104%,,102%,91.6%,100%
CCN(CC)c1ccc(C(=C2C=CC(=[N+](CC)Cc3cccc(S(=O)(=O)O)c3)C=C2)c2ccc(N(CC)Cc3cccc(S(=O)(=O)O)c3)cc2)cc1,85.1%,12.8%,33.2%,56.9%,20.8%,-3.18% (active),54%,63.8%,35.4%,30.3%,33.2%,22.8%,,69.5%,77.3%,,36%,,48%
O=C(CNC(=O)c1cccc2ccccc12)Nc1ccccc1Oc1cccc(O)c1,22.6% [5 µM],14.8% [5 µM],4.28% [5 µM] (active),38% [5 µM],14.3% [5 µM],28.1% [5 µM],26.4% [5 µM],44.9% [5 µM],33.4% [5 µM],57.3% [5 µM],47.2% [5 µM],49% [5 µM],44.5% [5 µM],42% [5 µM],51% [5 µM],,11.5% [5 µM],,11.9% [5 µM]
Cc1sc2nc(NCCc3cccs3)[nH]c(=O)c2c1C,59.6%,85.1%,90.1%,90.2%,75.8%,71.9%,90.8%,63.1%,88.7%,100%,85.5%,87.7%,90%,96.8%,96.1%,,70.7%,81.9%,75.3%
O=C(CNC(=O)c1cccc2ccccc12)Nc1ccccc1Oc1ccc(O)cc1,27.4% [5 µM],4.1% [5 µM] (active),19.7% [5 µM],51.9% [5 µM],20.8% [5 µM],31.1% [5 µM],27.7% [5 µM],55% [5 µM],40.9% [5 µM],59.9% [5 µM],52.4% [5 µM],55% [5 µM],45.2% [5 µM],43.6% [5 µM],43.8% [5 µM],,17.6% [5 µM],22.4% [5 µM],19.6% [5 µM]
COc1ccc(C2=NN(C(C)=O)C(c3cccc(Nc4ccnc5cc(Cl)ccc45)c3)C2)cc1 (stereo not given),44.8%,7.9% (active),56.4%,56.5%,51%,31%,43.7%,68.6%,42.7%,73%,64.7%,48.5%,,58.3%,60.8%,,33.1%,40.8%,22.3%
COc1cccc(N2CCN(CC(=O)N3CCN(c4nnc(-c5ccc(Cl)cc5)c(-c5ccc(Cl)cc5)n4)CC3)CC2)c1,49.5%,51%,76.3%,77.1%,65.7%,15.8%,48.4%,70.4%,65%,88.7%,57%,76.7%,,93.8%,57.1%,92.2%,55.4%,43.2%,28.4%
O=C(CN1CCN(c2ccc(Cl)cc2)CC1)N1CCN(c2nnc(-c3ccccc3)c(-c3ccccc3)n2)CC1,42.3%,29.2%,65.8%,60%,45.8%,12.1%,-9.45% (active),53%,38.5%,83%,29.9%,49.5%,14.6%,68.8%,39.3%,92.6%,45.4%,20.4%,-35.1% (active)
CN1C(=O)C(C2=NN(C=O)C(c3ccc(F)cc3)C2)C(=O)N(C)C1=O (stereo not given),101%,91.7%,93.5%,92.4%,92.3%,78.7%,102%,100%,90.4%,111%,101%,97.3%,96.6%,99.1%,107%,,96.7%,77.4%,93.8%
COc1cc(C2CC(C3C(=O)N(C)C(=O)N(C)C3=O)=NN2c2cc(Cl)cc(Cl)c2)cc(OC)c1OC (stereo not given),98.2%,91.6%,100%,91.7%,92.5%,74.3%,91.3%,75.6%,99%,101%,93.8%,93.6%,83.2%,94.1%,96.3%,,88.5%,,88.9%
CCOC(=O)c1cnc2c(C)cc(C)cc2c1NCCCN(C)C,28.2%,13.1%,51.1%,42.4%,28.3%,22%,46.5%,46.7%,23.2%,76.2%,41%,37.6%,,30.7%,28.7%,-7.71% (active),64.5%,19.8%,
